CD40 NFkB inh – inhibitors of CD40-induced NF-kB signaling, primary screen, BL2 cells, luciferase reporter, single point; CD40L-induced, 4 h; inhibition, % at 10 µM; 0.94% of 83,000 active; AID 1053188, 2014;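 active = mean inhibition of at least 50% with a set share of replicates also reaching that level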;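 also: 0% = neutral control wells and 100% = IKK inhibitor VII at 50 µM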
Numbers without * were called inactive; + = active, no number; [ ] = dose if it differs, or a comment. Many of the other results were omitted from the sample, so hits are more common in it than they were.

SMILES	CD40 NFkB inh
C[C@@H]1CN([C@H](C)CO)C(=O)c2ccccc2-c2ccccc2CO[C@@H]1CN(C)C(=O)C1CC1	-14
CC(=O)N1CCC(N(CCN2CCOCC2)C(=O)Nc2ccc(Cl)c(Cl)c2)CC1	-1
CC(=O)N(C)C[C@H]1Oc2ccccc2CC(=O)N(C)C[C@@H]1C	-1
COc1ccc2c3c([nH]c2c1)[C@@H](CO)N(C(=O)Nc1ccc(F)cc1)CC31CN(Cc2cc(-c3ccccc3)on2)C1	-23[25 µM]
COc1cccc(C(=O)N2C[C@@H]3[C@H](c4ccccc42)[C@H](CO)N3C(=O)c2cccc(F)c2)c1	5[25 µM]
C[C@@H]1CN([C@H](C)CO)C(=O)c2c(c3ccccc3n2C)-c2ccccc2CO[C@H]1CN(C)C(=O)Nc1ccnc(N2CCOCC2)c1	-2[25 µM]
CC(=O)NC(CC(C)C)C(=O)NC(Cc1ccccc1)C(=O)CCl (configuration not stated)	-3
COc1ccc(C(=O)COC(=O)c2cccs2)cc1	81*
C[C@@H]1CN([C@@H](C)CO)C(=O)c2cccc(NC(=O)Nc3ccc(F)cc3)c2O[C@H]1CN(C)S(=O)(=O)c1ccc(Cl)cc1	-9[25 µM]
CC(C)[C@@H]1C(=O)NCCC=CC[C@H](C)Oc2ccccc2C(=O)N1C (mixture of isomers)	-8[25 µM]
CCCNC(=O)N1CC2(C1)CN(C(=O)Nc1ccc(F)cc1)[C@H](CO)c1[nH]c3cc(OC)ccc3c12	-9[25 µM]
Cc1ccc(-c2cnc3c(c2)C(=O)N([C@H](C)CO)C[C@H](C)[C@H](CN(C)C(=O)CN(C)C)O3)cc1	-6[25 µM]
CN(C)c1ccc2c(c1)[C@@H]1C[C@@H](CC(=O)NC3CCCCC3)O[C@@H](CO)[C@@H]1O2	-8[25 µM]
COc1ccc(/C=N/NC(=O)CC(=O)N/N=C/c2ccc(OC)cc2)cc1	3
O=C(Nc1ccccc1N1CCOCC1)c1cnccn1	13
Cc1cccc[n+]1CCCCCCCCCC[n+]1ccccc1C	9
Cc1nc(Nc2nc3ccccc3o2)nc2c1CCC2	+
NC(=S)NN=Cc1c[nH]c2nccnc12	67*
Cc1ccc(C(OCC(O)CNCc2ccc(F)cc2)c2ccccc2)cc1 (configuration not stated)	50*
C[C@H]1CN(C)C(=O)c2cc(N)ccc2O[C@@H]1CN(C)C	7
COc1ccc2c3c([nH]c2c1)[C@@H](CO)N(C(=O)c1ccc(F)cc1)CC31CCN(S(=O)(=O)c2cccs2)CC1	10[25 µM]
C[C@@H]1CN(C)C(=O)c2cccc(NS(C)(=O)=O)c2O[C@@H]1CN(C)S(C)(=O)=O	-5
N#C[C@H]1N[C@@H](CO)[C@@H]1c1ccc(C#Cc2ccccc2F)cc1	+[25 µM]
CCOC(=O)c1sc2ccccc2c1OC(=O)c1ccccc1OC	64*
CCN(Cc1ccccc1)S(=O)(=O)c1ccc(C(=O)N(CCCN(C)C)c2nc3cc(OC)ccc3s2)cc1	52*
SMILES	CD40 NFkB inh
CN(C)CC#Cc1ccc([C@H]2[C@H]3CN(C(=O)Nc4cc(F)ccc4F)CCCCN3[C@H]2CO)cc1	2[25 µM]
O=C(Nc1ccccc1F)N1CCCCN2[C@H](CO)[C@H](c3ccc(/C=C/c4ccccc4)cc3)[C@@H]2C1	14[25 µM]
CCS(=O)(=O)N(C)C1c2cc(C#N)ccc2OC(C)(C)C1O (configuration not stated)	1[25 µM]
C[C@H]1CN([C@@H](C)CO)C(=O)CCCn2cc(nn2)CO[C@@H]1CN(C)Cc1ccc(-c2ccccc2)cc1	0
Cc1ccc(P(=O)(CSC(=N)N)c2ccc(C)cc2)cc1	61*
N#C[C@H]1[C@H](c2ccc(C#CC3CCCCC3)cc2)[C@H](CO)N1C(=O)Nc1ccc(F)cc1	51*[25 µM]
CCCC#Cc1ccc2c(c1)[C@@H]1[C@@H](CCN1S(=O)(=O)c1ccccc1C)[C@@H](CO)N2	-3[25 µM]
N#Cc1cccc(-c2ccc([C@@H]3[C@@H](CO)N4CCCCN(Cc5ccccc5F)C[C@@H]34)cc2)c1	14[25 µM]
C[C@@H]1CN([C@H](C)CO)C(=O)CCCn2cc(nn2)CO[C@H]1CN(C)Cc1ccc2c(c1)OCCN2C	-1[25 µM]
CN1C(=O)c2cc(NC(=O)Cc3cccs3)ccc2OC[C@H]2O[C@H](CC(=O)NCC3CC3)CC[C@H]21	3
OC(COC(c1ccc(F)cc1)c1ccc(F)cc1)CN1CCCC1 (configuration not stated)	6
O=C1c2cccnc2C(=O)N1C1CCCCC1	8
Cc1cccc(-c2ccc(C3[C@@H]4CN(C(=O)C5CCC5)C[C@H]3N4)cc2)c1 (some centres not stated)	14
Cc1ccc(-n2ccnc(SCC(=O)NC3CCCC3)c2=O)cc1Cl	3
CC(C)C(=O)Nc1ccc2c(c1)C(=O)N(C)[C@H]1CC[C@@H](CC(=O)NCCc3ccccc3)O[C@H]1CO2	2[25 µM]
C/C=C/c1ccc([C@@H]2[C@H](CO)N(S(C)(=O)=O)[C@H]2CN(CC)C(=O)CC)cc1	2[25 µM]
CNC[C@@H]1OCCCC[C@@H](C)Oc2ccc(NS(=O)(=O)c3ccc(F)cc3)cc2C(=O)N([C@@H](C)CO)C[C@@H]1C	-3[25 µM]
CCCNC(=O)C[C@@H]1CC[C@@H]2[C@H](COC[C@@H](O)CN2C(=O)c2ccc(F)cc2)O1	-14[25 µM]
CN1C(=O)c2cc(NS(=O)(=O)c3ccccc3Cl)ccc2OC[C@H]2O[C@@H](CC(=O)Nc3cc(F)ccc3F)CC[C@@H]21	-21[25 µM]
Cc1ccc(-c2cc(C(=O)N3CCCC(C(F)(F)F)C3)c3ccccc3n2)o1 (configuration not stated)	105*
